Laboratory results from PubChem BioAssay AID2098 (Broad Institute, 2009).
The whole screen tested about 300,000 compounds, of which about 2,300 (0.77%) were called active. The sample holds actives, similar compounds and a random draw of the others, so the mix is not that of the screen.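 Rule for the calls: active = more than half of replicate wells show activity change below -50%, luminescence cut by over half; inconclusive = some wells, but at most half, below -50%; inactive = no replicate well below -50%.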

Assay: blocking HSF1-driven luciferase expression – cell-based, NIH3T3, luminescence, primary screen (AID 2098);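 note: luciferase reports HSF-1 transcriptional activity via heat shock element; 0% = median of DMSO wells and -100% = zero luminescence signal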
Conditions: NIH3T3-HGL HSE-luciferase, MG132-induced, luminescence 8 h; stronger effect = lower value; screened at 7.5 µM (by protocol)

Row | SMILES | activity change, negative = inhibition
1 | Cc1ccccc1N1CC(C(=O)Nc2ccc(S(=O)(=O)N3CCCC3)cc2)CC1=O (stereo not given) | -1.85% (inactive)
2 | Cc1ccc(C(=O)C(C)OC(=O)Cc2n[nH]c(=O)c3ccccc23)cc1C (stereo not given) | -5.5% (inactive)
3 | Cc1cc(C(=O)OC(C)C(=O)NC2CCCCC2C)c(C)o1 (stereo not given) | 3.94% (inactive)
4 | COC(=O)c1cc(S(=O)(=O)Nc2ccc(C)c(F)c2)c[nH]1 | 5.93% (inactive)
5 | COc1ccc(C)cc1S(=O)(=O)Nc1cc2c3c(c1)CCC(=O)N3CCC2 | -68.5% (active)
6 | O=C(Nc1ccccc1Cl)Nn1cnnc1 | -3.45% (inactive)
7 | CCCCn1c(N)c(N(CCOC)C(=O)c2sc3ccccc3c2Cl)c(=O)[nH]c1=O | -1.16% (inactive)
8 | COCCN(C(=O)COC(=O)Cc1cccc(OC)c1)c1c(N)n(Cc2ccccc2)c(=O)[nH]c1=O | -2.09% (inactive)
9 | CN(Cc1ccccc1F)C(=O)C(Cc1ccccc1)NC(=O)c1ccccc1 (stereo not given) | 1.87% (inactive)
10 | Cc1ccc(C)c(N2CCN(C(=O)CCCCn3c(=O)[nH]c4ccccc4c3=O)CC2)c1 | 1.8% (inactive)
11 | CCOC(=O)c1c(C)[nH]c(C(=O)OCC(=O)c2ccc(OC)cc2OC)c1C | 1.38% (inactive)
12 | Cc1cccc(NC(=O)c2nc(S(=O)(=O)Cc3ccccc3)ncc2Cl)c1 | -83.8% (active)
13 | C=CCSc1nnc2c(n1)-c1cccc3cccc-2c13 | 3.46% (inactive)
14 | Cc1ccc(CSCC(=O)N(C)CC(=O)Nc2ccc(C)cc2)cc1 | -72.3% (active)
15 | Cc1cccc(N=C2NN=C(c3c[nH]c4ccccc34)CS2)c1 | 14.3% (inactive)
16 | O=C(COC(=O)CCOc1ccccc1)Nc1cc(S(=O)(=O)N2CCCCC2)ccc1Cl | 5.19% (inactive)
17 | COc1ccc(/C=C2\SC(=N)N(c3ccc(F)cc3)C2=O)cc1 | -0.809% (inactive)
18 | CCC(C)N(C(=O)CSc1ncnc2c1cnn2-c1ccccc1)C1CCS(=O)(=O)C1 (stereo not given) | 0.752% (inactive)
19 | CCOC(=O)N1CCN(C(=S)Nc2ccc(C)cc2C)CC1 | -68.8% (active)
20 | O=C(CSc1nn(-c2ccc(F)cc2)c(=S)s1)NC1CCS(=O)(=O)C1 (stereo not given) | 2.24% (inactive)
21 | CC(=O)Nc1cccc(C(=O)OCC(=O)c2ccc3c(c2)OCO3)c1 | -8.13% (inactive)
22 | COc1ccc(N(CC(=O)NC2CCCCC2)S(=O)(=O)c2c(C)[nH]c(=O)[nH]c2=O)cc1 | 4.32% (inactive)
23 | CC(=O)c1sc(N)nc1C | 1.87% (inactive)

Row | SMILES | activity change, negative = inhibition
24 | O=C(COC(=O)c1cnccn1)Nc1ccc(Cl)cc1C(F)(F)F | -5.67% (inactive)
25 | Cc1cccc(N2CCN(C(c3ccc(N(C)C)cc3)c3nnnn3C(C)(C)C)CC2)c1C (stereo not given) | -2.19% (inactive)
26 | CC(C)n1cnc2c(Nc3cccc(Cl)c3)nc(N(CCO)CCCO)nc21 | -11.1% (inactive)
27 | CCCOc1ccc(Cl)cc1Nc1nc(NCCO)nc(N2CCCC2)n1 | 1.49% (inactive)
28 | CC1CC(C)(C)CC2(C1)NC(=O)N(CC(=O)Nc1nccs1)C2=O (stereo not given) | 0.525% (inactive)
29 | Cc1ccnc(NS(=O)(=O)c2ccc(NC(=O)c3oc4ccccc4c3C)cc2)n1 | -1.33% (inactive)
30 | COc1ccccc1C(=O)OCC(=O)NCCNC(=O)COC(=O)c1ccccc1OC | -54.9% (active)
31 | CCOC(=O)C1=C(c2ccc(OC)cc2)C(=O)c2ccccc2C1=O | 31.1% (inactive)
32 | O=C(Nc1ccnn1C1CCN(Cc2cccc(OCCO)c2)CC1)C1CCCC1 | -3.05% (inactive)
33 | C=CCNc1ncnc2ccc(Br)cc12 | -13.4% (inactive)
34 | Cc1cc(/C=N/n2cnnc2)c(C)n1-c1ccc2ncccc2c1 | -11.6% (inactive)
35 | O=C1COc2ccc(S(=O)(=O)Nc3ccc(OC(F)(F)F)cc3)cc2N1 | 2.92% (inactive)
36 | COc1ccccc1OCCCC(=O)Nc1ccc2c(c1)OCCO2 | 1.02% (inactive)
37 | COc1ccc(C2/C=C\CN(S(=O)(=O)c3cccs3)CC(=O)N2Cc2ccc(F)cc2)cc1 (stereo not given) | 3.97% (inactive)
38 | Cc1ccc(S(=O)(=O)N(NC2=NS(=O)(=O)c3ccccc32)C(=O)c2ccccc2)cc1 | -2.65% (inactive)
39 | CCC(=O)N1CCc2cc(Br)c(S(=O)(=O)NCCN3CCCCC3CC)cc21 (stereo not given) | -1.08% (inactive)
40 | CC(=O)NC1CCN(CC(=O)Nc2nccs2)CC1 | 0.912% (inactive)
41 | C=CCn1c(C)cc(C2=NNC(=NCC)SC2)c1C | -77.6% (active)
42 | O=C(CCN1C(=O)C2CCCCC2C1=O)Nc1ccc(OC(F)F)cc1 (stereo not given) | 5.73% (inactive)
43 | COc1ccccc1C(=O)NCCC(=O)NCC(c1ccco1)N1CCCCC1 (stereo not given) | -1.06% (inactive)
44 | O=C(Nc1ccccc1)/C(=C/c1ccc([N+](=O)[O-])cc1)NC(=O)c1ccccc1 | -11.2% (inactive)
45 | O=S(=O)(NCc1ccccn1)c1ccc(Br)s1 | -3.36% (inactive)
46 | O=C(Cc1ccc(Cl)cc1)NC1CCS(=O)(=O)C1 (stereo not given) | 0.993% (inactive)

Row | SMILES | activity change, negative = inhibition
47 | O=C(Nc1cccc(-c2cccc(Cl)c2)c1)C1CCN(C2CCC2)CC1 | -1.45% (inactive)
48 | COC(=O)CCCC1=CC2=CC(=O)C(C)(OC(=O)c3cccs3)C(=O)C2=CN1c1cccc(C#N)c1 (stereo not given) | 0.873% (inactive)
49 | Cc1ccc(NC(=O)CN(C)C(=O)c2ccc(Br)o2)cc1 | 0.545% (inactive)
50 | Cc1cc(C(=O)COC(=O)CNC(=O)c2ccc(F)cc2)c(C)n1Cc1ccco1 | -53.9% (active)
51 | CCOc1ccc(NC(=O)CN(C)C(=O)COc2cccc(CC)c2)cc1OCC | 3.71% (inactive)
52 | COc1cc(Cl)ccc1OCc1cc(C(=O)N(C)CCc2c(C)n[nH]c2C)no1 | 11.4% (inactive)
53 | Cc1cccc(N2CCN(C(c3ccccc3)c3nnnn3CC3CCCO3)CC2)c1C (stereo not given) | -61% (active)
54 | COc1ccc(C2=NN(c3nc4ccccc4s3)C(=O)C2)cc1 | 1.26% (inactive)
55 | Cc1nn(C)c(Cl)c1CN1CCC(n2nccc2NC(=O)C2CCCC2)CC1 | -53.5% (active)
56 | CC(=NCc1ccco1)c1c(C(F)(F)F)[nH]n(-c2nc3ccccc3s2)c1=O | -32.4% (inactive)
57 | CC(=O)Nc1ccc(NC(=O)C(C)OC(=O)C2CC(=O)N(CCc3ccccc3)C2)cc1 (stereo not given) | -2.7% (inactive)
58 | O=C(Nc1ccc(C(=O)O)c(O)c1)c1ccccc1 | 2.77% (inactive)
59 | Cc1sc2nc(CSCC(=O)NC3CCCCC3)[nH]c(=O)c2c1C | 16.5% (inactive)
60 | CC(C)(C)Oc1ccccc1Nc1nc(NCCO)nc(N2CCCC2)n1 | -2.91% (inactive)
61 | COc1cccc(OC)c1C(=O)Nc1sc2c(c1C(N)=O)CCCC2 | -3.68% (inactive)
62 | O=S(=O)(Nc1ccc(O)c2ccccc12)c1ccc(OC(F)(F)F)cc1 | -59.7% (active)
63 | O=C(NCc1ccccc1Cl)C1CCN(c2ncnc3c2nc2n3CCCCC2)CC1 | -6.69% (inactive)
64 | O=C(COC(=O)c1ccc(S(=O)(=O)Nc2ccccc2)cc1)NCC1CCCO1 (stereo not given) | -11.9% (inactive)
65 | O=C(c1ccc(Cl)cc1)c1ccc(OCC(O)CN2CCCCC2)cc1 (stereo not given) | -7.88% (inactive)
66 | N#CC1=C(N)Oc2n[nH]c(CSc3ccccc3)c2C12C(=O)Nc1ccccc12 (stereo not given) | -57.8% (active)
67 | Cc1ccc(NC(=O)CC(=O)Nc2ccc(C)cc2)cc1 | 11.5% (inactive)
68 | O=C(COC(=O)Cc1c[nH]c2ccccc12)NCCc1ccccc1 | -4.81% (inactive)
69 | Cc1cc(Cl)ccc1NC(=S)N1CCC(C(N)=O)(N2CCCCC2)CC1 | 1.76% (inactive)

Row | SMILES | activity change, negative = inhibition
70 | CC1CCCCC1NC(=O)c1cc(=O)[nH]c2ccccc12 (stereo not given) | -3.75% (inactive)
71 | COc1ccc(/C=N/NC(=O)c2ccc3c(c2)OCCO3)c(OC)c1 | -61% (active)
72 | COc1ccc(Nc2ncnc3ccc(Br)cc23)c(OC)c1 | -71.5% (active)
73 | Cc1cc(C)c(-c2csc(NC(=O)CCCc3nc4ccccc4c(=O)[nH]3)n2)c(C)c1 | -1.35% (inactive)
74 | Cn1c(=O)c2ccccc2n(CC(=O)Nc2ccc3c(c2)OCCO3)c1=O | -3.8% (inactive)
75 | CCn1ccnc1CN(C)C(=O)c1cc(COc2ccc(Cl)cc2OC)on1 | -51.9% (active)
76 | COc1cccc(CN(C)CC2CCCN(CCc3ccc(Cl)cc3)C2)c1OC (stereo not given) | -81.7% (active)
77 | O=C(COc1ccccc1Cl)Nc1ccccc1C(=O)NC1CC1 | 6.98% (inactive)
78 | COC(=O)c1nc(NC(=O)c2ccc(F)cc2)n[nH]1 | 3% (inactive)
79 | Cc1cccc(NC(=O)c2nc[nH]c2C(=O)NCC(=O)OCc2ccccc2)c1 | -13.1% (inactive)
80 | Cc1ccc(/C=C2\SC(=S)N(CCC(=O)Nc3ccc(O)cc3)C2=O)cc1 | 2.79% (inactive)
81 | CCCCn1c(N)c(N(CC(C)C)C(=O)c2cccc(S(=O)(=O)N3CCN(C(C)=O)CC3)c2)c(=O)[nH]c1=O | 0.146% (inactive)
82 | C[C@@H]1O[C@@H](OC[C@H]2O[C@@H](Oc3c(-c4ccc(O)cc4)oc4cc(O)cc(O)c4c3=O)[C@H](O)[C@@H](O)[C@@H]2O)[C@H](O)[C@H](O)[C@H]1O | 2.53% (inactive)
83 | CCOC(=O)N1CCN(C(=O)c2ccccc2SCC(=O)NCC2CCCCC2)CC1 | 6.98% (inactive)
84 | Cc1ccc(S(=O)(=O)CC(=O)Nc2nnc(C)s2)cc1 | -2.63% (inactive)
85 | CCN(CC)c1ccc(NC(=O)c2ccc(=O)[nH]c2)cc1S(=O)(=O)Nc1ccc(OC)cc1 | 2.04% (inactive)
86 | Oc1ccc(/C=N/Nc2ccc(C(F)(F)F)cn2)cc1O | -78.4% (active)
87 | Cc1ccc(S(=O)(=O)N2CCN(C(=O)c3ccc(-n4cncn4)c([N+](=O)[O-])c3)CC2)cc1 | -4.92% (inactive)
88 | COc1ccc(-n2nnnc2-c2nc3ccccc3s2)cc1 | -65.3% (active)
89 | C/C(=N\NC(=O)CC(C)C)c1c(C(F)(F)F)[nH]n(-c2nc3ccccc3s2)c1=O | -6.15% (inactive)
90 | CC1COc2ccccc2N1S(=O)(=O)c1ccccc1 (stereo not given) | -6.19% (inactive)
